iPSC survival up = hiPSC single-cell survival enhancement. hit rate 0.044% among 360,000. survival enhancement, % at 20 µM. ATPlite luminescence; 100% = ROCK inhibitor wells, 0% = DMSO; in the data active = survival enhancement above about 18%;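 also: cells exposed to compounds for 16 hours before the ATP read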
DAGLB inhibitor = blocks human DAGLB lipase activity; Q8NCG7; HEK293T DAGLB membrane lysate, EnzChek fluorogenic substrate; AID 504411; hit rate 0.059% among 340,000; inhibition, % at 5.17 µM; in the data active = inhibition above about 34%;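 also: 0% = enzyme with vehicle and 100% = wells lacking enzyme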
Target sequence (Q8NCG7 whole entry, looked up): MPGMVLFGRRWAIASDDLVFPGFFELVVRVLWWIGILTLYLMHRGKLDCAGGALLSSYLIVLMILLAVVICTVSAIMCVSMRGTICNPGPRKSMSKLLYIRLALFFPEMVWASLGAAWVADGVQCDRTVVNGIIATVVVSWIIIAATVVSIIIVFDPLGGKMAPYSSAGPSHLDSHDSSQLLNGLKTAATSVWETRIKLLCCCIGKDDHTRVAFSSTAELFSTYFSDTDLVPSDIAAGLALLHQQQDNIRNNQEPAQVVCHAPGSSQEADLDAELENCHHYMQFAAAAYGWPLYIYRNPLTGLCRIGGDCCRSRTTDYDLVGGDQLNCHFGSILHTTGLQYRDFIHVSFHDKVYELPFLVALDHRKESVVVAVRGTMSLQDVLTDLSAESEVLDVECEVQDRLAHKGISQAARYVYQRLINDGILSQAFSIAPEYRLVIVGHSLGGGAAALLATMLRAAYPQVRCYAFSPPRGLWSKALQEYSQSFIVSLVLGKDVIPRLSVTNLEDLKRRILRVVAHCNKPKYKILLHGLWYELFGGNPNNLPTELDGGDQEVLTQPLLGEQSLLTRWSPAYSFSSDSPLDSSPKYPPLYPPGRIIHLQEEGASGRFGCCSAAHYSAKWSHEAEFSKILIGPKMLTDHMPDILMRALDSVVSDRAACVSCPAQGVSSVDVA
HDAC3 inhib = blocks human histone deacetylase 3. hit rate 0.15% among 320,000. recombinant HDAC3, fluorogenic peptide/trypsin coupled, fluorescence. inhibition, % at 8.3 µM; in the data active = inhibition above about 26%, passing the limit was not always enough
LANA-H2B inh = blocks KSHV LANA binding to histone H2A/H2B; Q9QR71; cell-free LANA-H2A/H2B peptide, fluorescence polarization; inhibition, % (no concentration beside the values); hit rate 0.6% among 320,000; in the data active = inhibition mostly above about 10%, no sharp cut-off; inactive = mostly below about 6.7%
Active calls of the source: *; . = no result shown; + = active, no number; ! = a repeat was not active. Sampled rows, rich in hits. Any-hit rate of the full collection: about 0.79%.

SMILES	iPSC survival up	DAGLB inhibitor	HDAC3 inhib	LANA-H2B inh
Oc1[nH]c2ccccc2c1C1=NCCCC1	4	0	16	21*
CCC1CCCCN1S(=O)(=O)c1ccc(NC(=O)c2nc(S(C)(=O)=O)ncc2Cl)cc1 (stereo unspecified)	7	1	4	-5
COC(=O)c1c(NC(=O)C(=O)NCC2CCCO2)sc2c1CC(C)(C)OC2 (stereo unspecified)	0	0	-2	-15
Cn1c(NCc2cccs2)nc2ccccc21	0	-1	-4	22*
CCCN(CC(=O)Nc1ccccc1OC)C(=O)CCNC(=O)c1ccccc1OC	1	-3	-7	41*
CCOC(=O)COn1c(=O)c(-c2cccs2)[n+]([O-])c2ccccc21	2	1	53*	-3
Cc1cccc(Oc2coc3cc(OC(=O)c4cncc(Br)c4)ccc3c2=O)c1	-2	-1	-11	3.5*
CC(C)NC(=O)Nc1ccc2c(c1)C(=O)N([C@H](C)CO)C[C@H](C)[C@@H](CN(C)C(=O)Nc1ccc(C(F)(F)F)cc1)O2	2	0	9	+
O=C(Nc1ccc(NC(=O)c2ccco2)c(Cl)c1)c1ccccc1	2	-1	-4	21*
COc1cc(/C=N/NC(=O)COc2ccc(-n3cnnn3)cc2)ccc1OCC(N)=O	1	-1	-2	-2
N#CC1(N2CCN(C(=O)c3ccccc3)CC2)CCCCC1	1	-4	-3	2
O=C(c1cccnc1)N1N=C(C2CC2)CC1(O)C(F)(F)F (stereo unspecified)	-2	-1	.	11*
Cc1ccc([N+](=O)[O-])cc1S(=O)(=O)Nc1ccc(C(=O)N2CCN(C(=O)c3ccco3)CC2)cc1	3	3	4	16*
O=C(COc1ccc([N+](=O)[O-])cc1)Nc1ccc(N2CCN(C(=O)c3ccco3)CC2)cc1	0	4	0	28*
Cc1ccccc1-c1nnc(SCC(=O)Nc2ccc3c(c2)OCCO3)n1N	8	-2	5	-2
COc1ccc(CNC(=O)CN(c2ccc(C(C)C)cc2)S(=O)(=O)c2c(C)noc2C)cc1	0	-1	6	14*
Cc1nc2cc(N3CCOCC3)c(NC(=O)C3CC3)cc2c(=O)n1Cc1ccccc1	2	2	-1	56*
COc1ccc(N2CSC3=C(C#N)C(c4cc(OC)ccc4OC)CC(=O)N3C2)c(OC)c1 (stereo unspecified)	0	3	42*	-2
CCCn1nc(C(=O)Nc2ccc3c(c2)OCCO3)c2ccccc2c1=O	0	-1	5	-1
Cn1nc(-c2ccccc2)c2nc3ccccc3nc21	3	-5	5	95*
COCCNC(=O)C(=O)NNC(=O)COc1ccc(OC)cc1	-1	0	0	20*
COc1ccc(CNC(=O)C2CCCN(S(=O)(=O)c3c(C)noc3/C=C/N(C)C)C2)cc1 (stereo unspecified)	0	4	4	-1
COc1ccc(C2=NN3C(=O)c4c(ccc(OC)c4OC)C3C2)cc1 (stereo unspecified)	1	2	-2	38*
COc1ccc(-c2c(C#N)c(N)nc3sc(C(=O)c4ccccc4)c(N)c23)cc1	2	-2	-3	5
Cc1cc(C(=O)CSc2nnc(CCC(N)=O)n2C)c(C)n1C1CC1	0	-1	.	.
SMILES	iPSC survival up	DAGLB inhibitor	HDAC3 inhib	LANA-H2B inh
COc1cc(NC(=S)N2CCN(C)CC2)cc(OC)c1	2	-2	0	9.7*
Cn1c(Cn2c(=O)sc3ccccc32)nnc1SCC(=O)NC1CCCC1	0	-5	1	17*
Cc1ccc[n+](-c2nc([O-])sc2C=O)c1	3	-14	-3	29*
CCC(CO)[n+]1c(C)cc(/C=C2\Sc3ccccc3N2Cc2ccccc2)cc1C (stereo unspecified)	-2	0	26*	-250
O=c1c(Cl)c(Cl)cnn1-c1ccccc1	-6	-7	.	.
COc1ccc(NC(=S)NNC(=O)OC(C)(C)C)cc1OC	0	-1	1	33*
C=CCC[C@H](Cc1ccc(F)cc1)C(=O)OC[C@@H](Cc1c[nH]c2ccccc12)NC(=O)[C@@H](CC=C)CC(=O)N[C@@H](CO)Cc1ccccc1	-2	-1	10	-5
Cc1cc([N+](=O)[O-])nn1CCC(=O)NC1CCCCCC1	0	-4	-4	2
COc1cccc(C(=O)Nc2ccc(NC(C)=O)cc2)c1	0	1	-4	41*
CSCCC(NC(=O)c1ccccc1Cl)C(=O)N1CCCCCCC1 (stereo unspecified)	0	0	3	0
Cc1ccc(C(=O)NCC(=O)N/N=C/c2cccs2)cc1C	0	2	0	-2
Cn1c(=O)c(C(=O)NCCO)c(O)c2ccccc21	2	0	1	9.6*
O=C(COc1ccc(Br)cc1)Nc1ccccc1C(=O)NC1CC1	1	-6	2	1
COc1ccccc1NC(=O)CSCc1nc2ccccc2[nH]1	-1	1	.	.
COCCC(=O)N1CCC(Oc2ccc(C(=O)N3CCCC(CCCO)C3)cc2)CC1 (stereo unspecified)	0	-1	-6	18*
Cc1ccc2c(c1)C(=O)N1[C@H]3c4cc(C)ccc4OC[C@@H]3[C@H](c3ccccc3)[C@]1(C)C(=O)N2	-4	-5	7	104*
O=C(Nc1ccncc1)c1cc2ccccc2cc1O	0	6	2	0
C[C@@]12CCC=C[C@H]1[C@H](c1ccc(C(F)(F)F)cc1)N(Cc1ccccc1)C2=O	1	-5	20	-5
O=C1C(=C(O)c2ccccc2)C(=O)c2ccccc21	-2	2	6	5
CN(C)CCOc1ccccc1Cc1ccccc1	-1	1	4	6.1*
COc1ccc(-c2nc(SCC(=O)NC3CCCCC3)n[nH]2)cc1	0	0	-3	76*
COc1ccc(S(=O)(=O)N2CCOCC2)cc1NC(=O)Cn1nnc2ccccc2c1=O	0	2	3	-2
COc1cccc(SCc2noc(C(=O)NCCC(C)C)c2C(=O)NCCC(C)C)c1	-3	-34	11	-4
Cn1ncc([N+](=O)[O-])c1C(=O)Nc1ccccc1Cl	0	-2	3	13*
CCOC(=O)CSC1=NC(=O)/C(=C/c2ccc(OC)cc2)S1	-3	4	80*	4
SMILES	iPSC survival up	DAGLB inhibitor	HDAC3 inhib	LANA-H2B inh
CCN(CC)CCN1CCN(c2cnc(C)cn2)CC1	-1	.	.	.
CC(=O)c1ccc(NC(=O)CCSCCC(=O)Nc2ccc(C(C)=O)cc2)cc1	5	0	11	0
CCN(CC(=O)Nc1c(F)cccc1F)C(=O)CCCOc1ccccc1	0	-1	.	.
CCCS(=O)(=O)NC(=O)C1(C)CCN(C(=O)c2cccnc2Oc2ccccc2)C1 (stereo unspecified)	-1	.	.	.
COCCCn1c(=O)/c(=C\c2ccc(OC(F)F)c(OC)c2)s/c1=C(/C#N)C(N)=O	0	-4	0	29*
COc1ccccc1-c1noc2c1C(=O)N(Cc1cn(C3CCCC3)nn1)CC2	-1	.	.	.
CC12CCC(=O)N1C(C(=O)NNC(=O)c1ccccc1)CS2 (stereo unspecified)	0	-1	0	-1
